# Measurements from ChEMBL document CHEMBL3433997, “St. Jude Leishmania screening dataset” (2016).
# Key:
# Format in all cases: functional
# [1] = target: Solute carrier family 2, facilitated glucose transporter member 1 (Homo sapiens) (UniProt P11166); experiment: ST_JUDE_LEISH: Cytotoxicity at 2uM final concentration against transgenic Leishmania Mexicana promastigotes LmGLUT1 that are glucose transport deficient and complemented with the human glucose transporter GLUT1. Activity is measured by DNA content using SYBR green in vitro
# Chain of Solute carrier family 2, facilitated glucose transporter member 1 (Homo sapiens) (P11166 whole entry): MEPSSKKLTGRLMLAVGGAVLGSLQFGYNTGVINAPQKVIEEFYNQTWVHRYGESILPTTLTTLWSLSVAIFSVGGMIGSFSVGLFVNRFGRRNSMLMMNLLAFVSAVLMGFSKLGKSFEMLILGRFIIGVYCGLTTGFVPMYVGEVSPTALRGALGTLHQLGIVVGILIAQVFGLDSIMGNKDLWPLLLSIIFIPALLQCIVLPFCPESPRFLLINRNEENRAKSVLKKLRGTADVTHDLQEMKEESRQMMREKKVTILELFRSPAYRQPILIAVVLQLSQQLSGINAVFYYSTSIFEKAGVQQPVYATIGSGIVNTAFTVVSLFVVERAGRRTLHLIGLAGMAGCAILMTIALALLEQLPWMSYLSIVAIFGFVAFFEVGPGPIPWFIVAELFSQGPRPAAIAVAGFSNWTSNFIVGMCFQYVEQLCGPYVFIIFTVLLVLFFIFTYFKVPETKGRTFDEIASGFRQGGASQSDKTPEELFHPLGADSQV
# [2] = target: Hexose transporter 1 (Plasmodium falciparum) (UniProt O97467); experiment: ST_JUDE_LEISH: Cytotoxicity at 2uM final concentration against transgenic Leishmania Mexicana promastigotes LmPfHT that are glucose transport deficient and complemented with the Plasmodium falciparum hexose transporter. Activity is measured by DNA content using SYBR green in vitro
# [3] = target: Glucose transporter (Leishmania mexicana) (UniProt O61059); experiment: ST_JUDE_LEISH: Cytotoxicity at 2uM final concentration against transgenic Leishmania Mexicana promastigotes LmGT2 that are glucose transport deficient and complemented with the L. Mexicana glucose transporter 2. Activity is measured by DNA content using SYBR green in vitro
Compound,inhibition [1] [%],inhibition [2] [%],inhibition [3] [%]
COc1cc(C(=O)N2CCOC(CCN3CCC(Cc4ccc(F)cc4)CC3)(c3ccc(Cl)c(Cl)c3)C2)cc(OC)c1OC (configuration not stated),5.79,7.29,2.49
CN(C)Cc1cccc(-c2ccc(NC(=O)c3ccc4c(=O)n(Cc5ccoc5)cnc4c3)cc2)c1,63.7,54.6,24.1
COc1ccccc1CCNc1nccc(N[C@@H](Cc2ccccc2)C(=O)NCc2cccs2)n1,1.78,1.77,-0.08
N=C(/N=C(/NCCCCCCN/C(=N\C(=N)Nc1ccc(Cl)cc1)N1CCCCC1)N1CCCCC1)Nc1ccc(Cl)cc1,-2.47,-2.65,-0.71
Cc1cccc2nc(-c3ccc(-c4cccc(CNCc5cnn(-c6ccccc6)n5)c4)s3)[nH]c12,3.52,2.05,1.93
CCCCCCc1cc(Oc2c(I)cc(C[C@H](N)C(=O)O)cc2I)ccc1O,0.33,1.79,-0.38
Cc1onc(-c2ccccc2)c1C(=O)Nc1nc(-c2ccccn2)nc2ccsc12,2.38,1.96,0.03
CC(C)(C)c1ccc(NC(=O)c2cccc(CN3CCN(Cc4cccc(O)c4)CC3)c2)cc1,0.93,-0.15,0.64
CN1CCC(C(=O)N(Cc2ccc(-c3ccc(CNCCc4ccc(S(C)(=O)=O)cc4)cn3)cc2)Cc2cccc(F)c2)CC1,1.69,0.58,0.97
Cn1cccc1C(=O)C(=O)Nc1cccc(-c2ccc(-c3nc4cc(C(F)(F)F)ccc4[nH]3)cc2)c1,4,2.42,-0.4
Cc1ccc(Cn2ncc(N3CCNCC3)c(Cl)c2=O)cc1NC(=O)Nc1ccc(-c2ccccc2)cc1,-0.01,2.78,2.01
Cc1ccc(-c2ccc(Cl)cc2Oc2cnc(N)nc2N)o1,1.95,2.44,0.26
CCC(C(=O)Nc1ccccc1)n1nc(-c2ccc(C)c(S(=O)(=O)N3CCCCC3)c2)ccc1=O (configuration not stated),3.12,4.1,4.74
CCCCNC(=O)[C@H](CC1CCCCC1)NC(=O)c1ccc(O)c(-c2ccc(OC)cc2)c1,2.45,2.88,4.23
COc1ccc(CN2CCCN(Cc3cccc(NC(=O)c4cc5ccccc5s4)c3)CC2)cc1,0.39,-0.1,-1.39
c1ccc(Oc2ccc(Nc3ccnc4ccc(-c5ccccn5)cc34)cc2)cc1,2.62,4.16,3.02
Cc1[nH]c(C)c(-c2ccc(OCCSc3ccncc3)cc2)c(=O)c1Br,1.9,-0.1,0.05
Cc1ccc(C(=O)Nc2ccc(Cl)c(N3CCN(CCc4ccccc4)CC3)c2)cc1,4.14,8.02,6.51
Nc1ncc(-c2ccc(F)cc2)cc1-c1nc2ccc(Cl)cc2[nH]1,4.48,5.54,2.11
CCCC(CC)n1ccc2c3c(N)nc(N)nc3ccc21 (configuration not stated),70.5,76.3,57.8
Cc1cc([N+](=O)[O-])ccc1N1CCN(CCCCNC(=O)c2ccc(NC(=O)c3ccc(Cl)cc3)cc2)CC1,4.75,4.19,4.35
Cc1cc(N(CCO)CCCN2CCCCC2)nc(Nc2ccc(Cl)cc2)n1,1.77,1.35,2.41
C[C@H]1CN(Cc2cccc(-c3cc(CNC(=O)c4cccc(CN5CCN(CCOc6ccccc6)CC5)c4)ccc3F)c2)CCN1,0.77,0.96,2.94

Compound,inhibition [1] [%],inhibition [2] [%],inhibition [3] [%]
Cc1cccc2nc(-c3cccc(-c4cccc(NC(=O)Nc5ccc(Cl)c(Cl)c5)c4)c3)[nH]c12,-0.37,-0.17,-0.99
COc1ccc(CNCc2ccccc2)cc1-c1cccc(S(=O)(=O)NCCN2CCCC2)c1,1.03,1.05,-3.15
CCOc1cccc(C(=O)Nc2cccc(CN3CCCN(Cc4cccc(O)c4)CC3)c2)c1,4.67,5.58,3.26
CN(C)CC(=O)Nc1ccc(-c2ccc3ccnc(N)c3c2)cc1,13.7,24.3,5.49
CN(C)CCOc1ccc2c(c1)OC(C)(C)C=C2c1cccc2ccccc12,4.01,3.57,3.75
COc1ccccc1/C=C/C(=O)NCCC1CCN(CCCCCNC(=O)/C=C/c2ccc(Cl)c(Cl)c2)CC1,16.2,13,12.2
O=C(C=Cc1ccc(Cl)c(Cl)c1)NCCCCCN1CCCC(CCCNC(=O)c2sc3ccccc3c2Cl)C1 (configuration not stated),2.3,1.22,-0.49
CC1CC(C)CN(CCCNc2ccc(C(=O)Nc3ccc(C(F)(F)F)cc3)cc2[N+](=O)[O-])C1 (configuration not stated),3.92,0.64,1.47
CN1CCC(Oc2ccc(CN3CC[C@H](NC(=O)c4ccc(Cl)c(Cl)c4)C3)c3ccccc23)C1 (some centres not stated),2.7,4.41,3.37
CCN(CC)CCN(Cc1ccc(-c2ccc(C(F)(F)F)cc2)cc1)C(=O)Cn1c(CCc2cccc(C#N)c2)nc(=O)c2ccccc21,2.68,1.83,2.44
CC(C)(C)Cn1cc(-c2ccc(C(=O)NCCc3ccc(S(C)(=O)=O)cc3)cc2)c(N)n1.CC(C)(C)Cn1ncc(-c2ccc(C(=O)NCCc3ccc(S(C)(=O)=O)cc3)cc2)c1N,0.21,1.16,2.93
O=C(NC(CCCN1CCC2(CC1)OCc1ccccc12)c1ccc(Cl)c(Cl)c1)c1cc(C(F)(F)F)cc(C(F)(F)F)c1 (configuration not stated),1.7,0.26,-2.79
COc1cc(CNC[C@@H](O)[C@H](Cc2ccccc2)NC(=O)c2cc(C3CCCC3)cc(N3CCCS3(=O)=O)c2)cc(OC)c1,4.36,3.83,4.45
Cc1cc(N/N=C/c2ccccc2[N+](=O)[O-])c2cccc(C)c2n1,11.2,13.9,7.94
OCCN1CCN(Cc2ccc(-c3ccc(-c4nc5cc(F)ccc5[nH]4)cc3)cc2)CC1,8.49,6.23,3.78
COc1ccccc1N1CCN(Cc2cc(C(C)C)c(C)cc2O)CC1,3.59,6.3,0.93
Cn1nc(-c2ccccc2F)c2cc(C(=O)Nc3cccnc3)sc21,3.76,2.08,2.9
CC(C)(C)N1CCC(N(Cc2ccc(-c3ccc(C(F)(F)F)cc3)cc2)C(=O)Cn2c(CCc3cccc(F)c3F)nc(=O)c3cccnc32)CC1,2.09,0.99,0.47
CC1CN(Cc2cccc(C#N)c2)CCN1c1ccc(NC(=O)c2cccs2)cc1 (configuration not stated),6.93,7.96,4.53
CN(C)CCCNCc1cn(S(=O)(=O)c2ccccc2Cl)c2ccccc12,5.36,5.25,7.6
COc1cccc2c(C)cc(NCc3ccc(Cl)cc3)nc12,4.96,4.71,3.54
Cc1ccc(O)c(-c2cc(C(=O)Nc3ccc(S(=O)(=O)N4CCCCCC4)cc3)[nH]n2)c1,-2.76,-1.17,-0.85
O=C(/C=C/c1ccc(Cl)c(Cl)c1)NCCCCCN1CCCC(C(=O)Nc2cccc(Cl)c2)C1 (configuration not stated),3.89,2.5,1.07

Compound,inhibition [1] [%],inhibition [2] [%],inhibition [3] [%]
CC(C)COc1ccc(Cl)cc1Cc1ccc(-c2nc3ccc(F)c(F)c3[nH]2)o1,0.98,-1.63,0.57
CC1CN(c2ccnc3ccc(Sc4ccc(Oc5ccccc5)cc4)cc23)CC(C)N1 (configuration not stated),0.07,2.41,-0.77
O=C(Nc1cccc(-c2nn3ccccc3c2-c2ccnc(Nc3cccc(F)c3)n2)c1)C1CCCCC1,1.19,2.83,-1.4
Nc1nc(N)c2c(Oc3cccc4ccccc34)cccc2n1,4.57,2.3,3.17
Cc1ccc(NC(=O)c2ccc(CN3CCCN(CC4CCCCC4)CC3)cc2)cc1C,7.66,7.13,8.98
Cc1cccc2nc(-c3cccc(-c4ccc(CNCCCN5CCCC5=O)cc4)c3)[nH]c12,9.26,6.82,6.5
CCc1cc(NCc2ccncc2)nc(Nc2ccc(F)cc2)n1,14.4,6.44,4.12
O=C(NCC1CN(Cc2ccc(N3CCCC3)o2)CCCO1)c1ccc2c(c1)OCO2 (configuration not stated),-0.31,0.65,2.95
Cc1cnc(NCC2CCCCC2)nc1N[C@@H](CO)C(=O)Nc1ccccc1,1.68,2.03,-0.71
Cc1noc(C)c1-c1cccc(C(=O)NC2CCN(CCNC(=O)C(c3ccccc3)c3ccccc3)CC2)c1,2.71,1.09,1.64
CCn1c(SCc2ccc(F)cc2)nc2sc3c(c2c1=O)CCN(C)C3,-1.93,1.32,0.64
O=C(Cc1ccc(NC(=O)c2ccc(O)c(-c3ccc(Cl)c(Cl)c3)c2)cc1)NCCc1ccc(Cl)c(Cl)c1,2.01,2.38,-0.6
COc1ccccc1-c1sccc1C(=O)NC1(c2cc(Cl)cc(Cl)c2)CCCC1,1.22,0.95,4.85
O=C(NC1CCCCC1)C1CCCN(C(=O)c2ccc(O)c(-c3ccc(Cl)c(Cl)c3)c2)C1 (configuration not stated),0.15,1.83,-0.03
CCc1cc(-c2n[nH]c(C(F)(F)F)c2-c2ccccc2)c(O)cc1OC,2.03,1.54,2.44
COC(=O)c1cccc(CNCc2ccc(-c3cccc(-c4nc5cccc(C)c5[nH]4)c3)cc2)c1,-0.37,-1.65,-2.21
Cc1ccc(NC(=O)c2ccc(Cl)c(Cl)c2)cc1-c1ccc(C(=O)Nc2ccncc2)cc1,-0.14,0.86,-1.3
COc1ccc2nccc([C@@H](O)CN3CCC(NCc4ccc5cccc(O)c5n4)CC3)c2n1,5.63,11.5,0.77
CCn1c(Cc2ccccc2)nnc1Sc1ccc([N+](=O)[O-])c(C#N)c1,5.75,6.38,3.87
COc1cc2c(cc1COc1ccccc1)CCN1Cc3cc(OC)c(OC)cc3CC21 (configuration not stated),1.91,0.8,-6.12
O=C(Nc1cccc(CN2CCCN(Cc3ccc(O)cc3)CC2)c1)c1ccc(-c2ccccc2)cc1,1.14,0.52,-2.97
CCCCOc1cc(OC)c2ccccc2c1CCNCCCCNCCc1c(OCCCC)cc(OC)c2ccccc12,105,106,104
CN1CCc2ccc(NC(=O)Nc3cccc([N+](=O)[O-])c3)cc2C1,1.58,0.7,1.63
